Experimental findings from a collection of fitness landscapes (doi:10.1126/science.1257360) are described below.

The full ranking holds about 140,000 sequences; the median of “enrichment ratio after two sorts for PhoP signalling” is about 0, and the highest 2% start at about 11. What follows is part of a selection rich in the highest values, with near analogues and random picks from the rest.

B1: PhoQ; a variant is named by its letters at X, in order, P23837 (parent)
chain: MKKLLRLFFPLSLRVRFLLATAAVVLVLSLAYGMVALIGYSVSFDKTTFRLLRGESNLFYTLAKWENNKLHVELPENIDKQSPTMTLIYDENGQLLWAQRDVPWLMKMIQPDWLKSNGFHEIEADVNDTSLLLSGDHSIQQQLQEVREDDDDAEMTHSVAVNVYPATSRMPKLTIVVVDTIPVELKSSYMVWSWFIYVLSANLLLVIPLLWVAAWWSLRPIEALAKEVRELEEHNRELLNPATTRELTSLVRNLNRLLKSERERYDKYRTTLTDLTHSLKTPLXXLQXXLRSLRSEKMSVSDAEPVMLEQISRISQQIGYYLHRASMRGGTLLSRELHPVAPLLDNLTSALNKVYQRKGVNISLDISPEISFVGEQNDFVEVMGNVLDNACKYCLEFVEISARQTDEHLYIVVEDDGPGIPLSKREVIFDRGQRVDTLRPGQGVGLAVAREITEQYEGKIVAGESMLGGARMEVIFGRQHSAPKDE

This assay covers variants of B1. Put plainly: enrichment ratio after two sorts for PhoP signalling (ratio (wild type AVST 3.29)); higher = more functional. The conditions noted are these: with PhoP (E. coli).
For the variant WIQR, the enrichment ratio is at most 0.25.
Turning to TIGD, the enrichment ratio was determined as 11.6.
As to TIRI, the enrichment ratio amounted to 2.01.
TITD: the enrichment ratio is at most 0.25.
Consider FADQ, for which the enrichment ratio was at most 0.25.
Regarding MASY, the enrichment ratio is at most 0.25.
Regarding PWSE, the enrichment ratio was at most 0.25.
As for ECDR, the enrichment ratio is at most 0.25.
On to AKEC, for which the enrichment ratio is at most 0.25.
Take PVAT: the enrichment ratio was at most 0.25.
Under MGSK stands at most 0.25.
For YHSV, the enrichment ratio is at most 0.25.
As for NGSV, the enrichment ratio is at most 0.25.
As to MGSV, the enrichment ratio is 15.6.
Turning to MGWR, the enrichment ratio is at most 0.25.
With NISV, the enrichment ratio is 3.96.
For TGSV, the enrichment ratio stood at 17.2.
On to GGSV, for which the enrichment ratio amounted to 23.9.
The same measure for GNSV: 8.29; for GISV: 11.2.
With RGSV, the enrichment ratio was at most 0.25.
For GIMV, the enrichment ratio amounted to 2.38.
Consider YIFP, for which the enrichment ratio is at most 0.25.
For IYDW, the enrichment ratio was at most 0.25.
Turning to LKWY, the enrichment ratio was at most 0.25.
Take FTWQ: the enrichment ratio is at most 0.25.
Under GAMV stands at most 0.25; under GEMD, at most 0.25.
GANW: the enrichment ratio was at most 0.25.
The same measure for GAMI: 18.9; for GEMS: 4.64; for GEMI: 84.
Take HTQK: the enrichment ratio was at most 0.25.
Under QEKV stands at most 0.25.
As for MKDS, the enrichment ratio was at most 0.25.
For the variant VMDC, the enrichment ratio is at most 0.25.
As to HYLA, the enrichment ratio was at most 0.25.
Turning to THAI, the enrichment ratio came out at 14.8.
For TSAI, the enrichment ratio worked out at 16.9.
As for SGKR, the enrichment ratio was at most 0.25.
As to TGAI, the enrichment ratio is 12.3.
RGAI: the enrichment ratio is at most 0.25.
For SGAI, the enrichment ratio came out at 12.3.
The same measure for SHAI: at most 0.25.
For the variant NHAI, the enrichment ratio was at most 0.25.
Consider NSAI, for which the enrichment ratio worked out at 0.375.
Under KSAI stands at most 0.25.
For CFAI, the enrichment ratio is at most 0.25.
Regarding SGAT, the enrichment ratio was 5.6.
Take HRPD: the enrichment ratio was at most 0.25.
On to FYDW, for which the enrichment ratio was at most 0.25.
Under TKHK stands at most 0.25; under AFWS, at most 0.25.
With EVSQ, the enrichment ratio is at most 0.25.
With SCCW, the enrichment ratio worked out at 5.25.
Consider TARR, for which the enrichment ratio stood at 0.314.
For PTWW, the enrichment ratio is at most 0.25.
Take ADAI: the enrichment ratio amounted to 4.82.
Take KDAI: the enrichment ratio was at most 0.25.
On to TDAI, for which the enrichment ratio is 13.6.
On to TQTK, for which the enrichment ratio was at most 0.25.
NQSC: the enrichment ratio is at most 0.25.
For TQSC, the enrichment ratio was determined as 15.3.
TQTA: the enrichment ratio worked out at 5.01.
On to TQTC, for which the enrichment ratio came to 18.9.
On to FQTM, for which the enrichment ratio was at most 0.25.
Regarding TQTM, the enrichment ratio was determined as 22.5.
In the case of TQFC, the enrichment ratio is 8.5.
Take GQTM: the enrichment ratio is at most 0.25.
The same measure for FPER: at most 0.25; for LWDG: at most 0.25.
The same measure for AEHV: at most 0.25; for AGGV: 11.4; for AHGV: at most 0.25.
Take AEGV: the enrichment ratio was determined as 17.5.
Under AIGV stands at most 0.25; under AMGV, at most 0.25; under VYHA, at most 0.25.
On to ALVG, for which the enrichment ratio is 1.71.
Take HEES: the enrichment ratio was at most 0.25.
The same measure for LAFL: 2.72.
The same measure for AFDH: at most 0.25.
With ACVN, the enrichment ratio was 31.5.
The same measure for ALVN: 13.7.
With ACTI, the enrichment ratio was 5.16.
In the case of ACNL, the enrichment ratio was at most 0.25.
On to ACWM, for which the enrichment ratio was at most 0.25.
Turning to ACPN, the enrichment ratio is at most 0.25.
Take ACTM: the enrichment ratio amounted to 11.9.
For the variant ALNL, the enrichment ratio is 1.07.
ACGM: the enrichment ratio is at most 0.25.
Regarding ACTC, the enrichment ratio was 4.29.
For the variant ALQN, the enrichment ratio is at most 0.25.
Consider ACIM, for which the enrichment ratio was determined as 30.7.
Consider NDFR, for which the enrichment ratio is 2.54.
The same measure for FPHA: at most 0.25; for HDNY: at most 0.25; for QCKR: at most 0.25.
LDKY: the enrichment ratio was at most 0.25.
Take YWPF: the enrichment ratio is at most 0.25.
The same measure for DPVE: at most 0.25; for NGRY: at most 0.25.
For ACQN, the enrichment ratio is at most 0.25.
ACAM: the enrichment ratio was 30.7.
As to ACAK, the enrichment ratio is 0.412.
As to ACAT, the enrichment ratio came out at 0.287.
For the variant YTVN, the enrichment ratio was at most 0.25.
With ACRM, the enrichment ratio was at most 0.25.
On to ATPN, for which the enrichment ratio was at most 0.25.
Regarding ACAE, the enrichment ratio worked out at 15.5.
The same measure for KCAE: at most 0.25.
For ACAN, the enrichment ratio came out at 15.5.
Take ACAV: the enrichment ratio is 3.32.
ATVN: the enrichment ratio worked out at 19.4.
In the case of CLIL, the enrichment ratio is at most 0.25.
Turning to RMFK, the enrichment ratio was at most 0.25.
For PFPY, the enrichment ratio was at most 0.25.
In the case of RDQR, the enrichment ratio is at most 0.25.
On to IEIS, for which the enrichment ratio is at most 0.25.
The same measure for IVGI: at most 0.25; for EILP: at most 0.25; for ACVM: 12.1.
On to ACNM, for which the enrichment ratio is at most 0.25.
Regarding ACPM, the enrichment ratio stood at 0.39.
Regarding PFDF, the enrichment ratio is at most 0.25.
AKVQ: the enrichment ratio was determined as 2.82.
For the variant TKVG, the enrichment ratio amounted to 1.43.
Turning to TKVQ, the enrichment ratio is 11.7.
As for HKVI, the enrichment ratio was at most 0.25.
On to TKVA, for which the enrichment ratio came out at 18.4.
TKVH: the enrichment ratio came to 12.3.
Turning to HKVH, the enrichment ratio was at most 0.25.
In the case of TKVI, the enrichment ratio came out at 30.1.
With KKVQ, the enrichment ratio is at most 0.25.
The same measure for AKVI: 5.34; for MKVH: at most 0.25.
Turning to TKVK, the enrichment ratio is at most 0.25.
Consider RIDW, for which the enrichment ratio is at most 0.25.
For the variant SRWP, the enrichment ratio is at most 0.25.
On to PCHL, for which the enrichment ratio was at most 0.25.
With IMSS, the enrichment ratio was at most 0.25.
For RNRM, the enrichment ratio was at most 0.25.
The same measure for QWVH: at most 0.25.
Consider AEDM, for which the enrichment ratio was at most 0.25.
As for YQHC, the enrichment ratio is at most 0.25.
On to TKVV, for which the enrichment ratio was determined as 16.7.
Turning to AKVV, the enrichment ratio stood at 11.
For the variant TKVM, the enrichment ratio was 36.7.
Consider AKVM, for which the enrichment ratio was at most 0.25.
The same measure for HKVV: at most 0.25; for MEMA: at most 0.25.
Consider MKVM, for which the enrichment ratio is at most 0.25.
In the case of HKMA, the enrichment ratio was at most 0.25.
In the case of TKMA, the enrichment ratio worked out at 20.5.
